Bioassay records: PubChem, National Center for Advancing Translational Sciences (NCATS)
JMJD2A Tudor = JMJD2A Tudor domain (human) inhibition; O75164; AlphaScreen JMJD2A-Tudor / H3K4me3 peptide binding; Potency, µM (highest dose often 114 µM), for the others: at the highest dose activity change, negative = inhibition, most hits filed as inhibitors; actives 4.4% (n = 390,000); AID 504339; further: on the % scale 0 is the no-effect control and ±100 the full control effect; nearly all actives have a fitted effect of over 50% in size
BAZ2B inh = inhibitors of human BAZ2B bromodomain; Potency, µM (top dose mostly 114 µM), inactives show top-dose activity change, negative = inhibition, hits mostly inhibitors; AlphaScreen BAZ2B-H3K14Ac peptide displacement; AID 504333; actives 4.4% (n = 360,000); further: on the % scale 0 is the no-effect control and ±100 the full control effect; nearly all actives have a fitted effect of over 60% in size
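Protein-peptide AlphaScreen: BAZ2B 50 nM, b-H3K14Ac 50 nM, 1x PBS pH 7.4 + 0.01% Tween-20. Preincubation 30 min RT; cpd 30 min RT (top 110 uM); beads 20 min RT, light-protected.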
HP1b binding inh = HP1-beta chromodomain-methylated histone interaction inhibition; P83916; AlphaScreen HP1-beta / biotin-H3K9me3 peptide binding; Potency, µM (doses to about 114 µM), without a hit: top-dose activity change, negative = inhibition, most hits filed as inhibitors; actives 0.56% (n = 390,000); AID 540317; further: nearly all actives have a fitted effect of over 70% in size
Target sequence (P83916 whole entry, looked up): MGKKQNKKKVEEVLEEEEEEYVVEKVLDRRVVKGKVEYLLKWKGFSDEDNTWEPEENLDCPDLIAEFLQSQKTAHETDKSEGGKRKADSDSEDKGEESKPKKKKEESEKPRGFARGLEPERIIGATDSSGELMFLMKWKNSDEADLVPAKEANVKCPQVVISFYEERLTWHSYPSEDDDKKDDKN
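HP1-beta protein (50 nM final) preincubated 30 min at room temperature with biotinylated H3(1-18)K9me3 peptide (50 nM) in PBS pH 7.4, 0.01% Tween-20, then compound added for 30 min. AlphaScreen streptavidin donor/nickel chelate acceptor beads (10 ug/mL final), 30 min dark, luminescence read.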
G9a inh = G9a (human) methyltransferase inhibition. Q96KQ7. AID 504332. actives 8.8% (n = 350,000). G9a H3K9 monomethylation, AlphaScreen, 2 h. Potency, µM (titrated, usually from 102 µM), without a hit: at the highest dose activity, negative = inhibition, actives largely listed as inhibitors; further: on the % scale 0 is the no-effect control and ±100 the full control effect; nearly all actives have a fitted effect of over 75% in size
Target sequence (Q96KQ7 913-1193 limits assumed): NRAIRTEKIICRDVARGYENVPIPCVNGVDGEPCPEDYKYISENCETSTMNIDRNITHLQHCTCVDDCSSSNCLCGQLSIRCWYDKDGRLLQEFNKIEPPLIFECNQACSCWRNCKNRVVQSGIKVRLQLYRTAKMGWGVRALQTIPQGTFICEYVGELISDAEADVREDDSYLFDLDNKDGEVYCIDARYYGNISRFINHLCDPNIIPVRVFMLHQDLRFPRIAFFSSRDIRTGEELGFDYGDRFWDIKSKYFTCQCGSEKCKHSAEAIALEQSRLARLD
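Methyltransferase reactions run at room temperature for 2 h (20 nM enzyme, 500 nM biotin-H3K9 peptide, 20 uM SAM) after a 15 min compound preincubation; product detected by AlphaScreen beads and anti-H3K9me1 antibody.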
Sfp PPTase inh = Sfp phosphopantetheinyl transferase inhibition. Biochemical Sfp PPTase activity, qHTS. actives 3.5% (n = 310,000). Potency, µM, for inactives: largest response in the series, negative = inhibition, hits mostly inhibitors. AID 1490. Q9F4F7;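 further: the enzyme is Sfp with the accession as filed and its product quenches rhodamine fluorescence; 0% = enzyme reaction without inhibitor and -100% = no enzyme wells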
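Compounds were incubated with enzyme (final 15 nM) for 15 min at room temperature before substrate addition started the reaction. Fluorescence at 525 nm excitation, 598 nm emission was recorded immediately and after 30 minutes.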
* hit, by the source's call; ? = inconclusive; nt = no result shown; [ ] = dose if it differs, or a comment. Sampled rows, rich in hits. Any-hit rate of the full collection: about 12%. The call rests on the fitted dose curve; in most records, active means well fitted curve in the direction sought with a large enough effect; inconclusive means small, poorly fitted or top-dose-only effect, or another doubt; inactive means no such curve, though single readings can be large; an effect the other way counts as inactive or inconclusive. Potency means the concentration at half of the fitted maximal effect.

SMILES | JMJD2A Tudor | BAZ2B inh | HP1b binding inh | G9a inh | Sfp PPTase inh
O=[N+]([O-])c1ccc(S(=O)(=O)Nc2nc(-c3ccccc3)cs2)cc1 | ? | ? | -11.0% | nt | 8.9%
CN(C)c1ccc(NC(=O)CSc2nnc(C3CCCCC3)n2N)cc1 | ? | ? | 19.0% | 39.8µM* | 14.7%
CCOc1cc(/C=C2/C(=N)N3C(=NC2=O)SN=C3S(=O)(=O)CC)ccc1OC(=O)c1ccco1 | ? | -33.6% | -14.3%[57 µM] | 39.8µM* | 10.6%
Cc1cc(-c2n[nH]c(=S)n2/N=C/c2ccc(C)o2)n[nH]1 | 3.16µM* | -28.9% | ? | 7.94µM* | -14.8%
Cc1ccc(/C=N/N2CCN(Cc3ccccc3)CC2)cc1 | 79.4µM* | ? | -15.9% | ? | 7.7%
Cc1ccc(C(=O)c2oc3ccccc3c2NC(=O)COc2ccc(Cl)c(C)c2)cc1 | -9.3% | 1.1% | 19.9% | 8.4%[59 µM] | nt
Cc1cc(C)n2nc(C(=O)OCC(=O)N(Cc3ccccc3)C(C)C)nc2n1 | ? | 8.4% | 19.4% | 7.6% | nt
Cc1ccc2c(c1)c1c(n2CC(O)Cn2ccnc2C)C(=O)CCC1 (configuration not stated) | -24.4% | -8.3% | 9.7% | -6.9%[59 µM] | 22.1%
CCOC(=O)C1CCCN(C(=O)c2nn(-c3ccc(OC)cc3)c(=O)c3c2c2ccccc2n3C)C1 (configuration not stated) | -17.0% | nt | 42.1% | 2.5%[59 µM] | nt
COc1ccc(-c2nc(SCC(=O)NC3CCCC3)c(-c3ccc(OC)cc3)[nH]2)cc1 | ? | ? | -15.6% | 50.1µM* | 9.9%
O=C(Nc1nc2c(F)cc(F)cc2s1)C1CCN(C(=O)c2ccc(F)cc2)CC1 | -15.4% | 8.3% | 2.0% | 44.7µM* | nt
C=CCn1c(SCC(=O)N2CCOCC2)nc2sc(C)c(C)c2c1=O | -3.5% | -0.6% | -7.8% | -10.6% | 21.0%
O=C(/C=N/O)NCc1cccnc1 | -8.4% | -25.6% | 21.0% | ? | 8.4%
COCC(C)N=C1NN=C(c2cccs2)C(CC(=O)O)S1 (configuration not stated) | -6.5% | -31.1% | 10.7% | 50.1µM* | 35.5µM*
Cc1n[nH]c(=S)n(/N=C/c2cccc([N+](=O)[O-])c2)c1=O | ? | 3.1% | 28.7% | -7.3% | -12.4%
O=[N+]([O-])c1cc([N+](=O)[O-])c2c(=Nc3ccccc3)n(-c3ccccc3)n(O)c2c1 | ? | 20µM* | ? | 35.5µM* | ?
CCOc1ccc(CCNC(=O)CN2C(=O)NC3(CCCCCC3)C2=O)cc1OCC | -8.1% | -4.0% | 22.3% | 4.2%[12.7 µM] | nt
CCOC(=O)C1=C(CN2CCN(C(=O)c3ccco3)CC2)NC(=O)NC1c1ccc(F)cc1 (configuration not stated) | -6.1% | -4.7% | 8.3% | 14.3% | 6.5%
CCC(C)c1ccc(S(=O)(=O)N2CCN(C(C)CC(=O)O)CC2)cc1 (configuration not stated) | 3.55µM* | nt | -26.6% | 7.08µM* | -8.5%
CCCCN(C)C(=O)CN1C(=O)c2cccnc2Oc2ccc(Cl)cc21 | -18.8% | -2.7% | 8.5% | -0.7%[59 µM] | nt
COc1cc(C(=O)NC(c2ccccc2Cl)c2cc(Cl)c3cccnc3c2O)cc(OC)c1OC (configuration not stated) | -7.1% | 9.9% | 55.7% | 39.9%[59 µM] | nt
O=C(Nc1ccc(S(=O)(=O)N2CCCCC2)cc1)C1CCCO1 (configuration not stated) | 1.4% | 2.2% | 22.0% | -12.6% | 2.2%
CSc1ncc(Cl)c(C(=O)Nc2nnc(SC)s2)n1 | -19.8% | -6.1% | 23.8% | 8.3%[59 µM] | 3.6%
CN(C)CCCN(C(=O)c1ccc([N+](=O)[O-])o1)c1nc2cc3c(cc2s1)OCO3 | -29.8% | -32.5% | 0.5% | 56.2µM* | -4.5%
CC(=O)c1cccc(Nc2nc(-c3sc(C)nc3C)cs2)c1 | -21.1% | -22.3% | -2.5% | 1.7% | -4.9%
SMILES | JMJD2A Tudor | BAZ2B inh | HP1b binding inh | G9a inh | Sfp PPTase inh
CC(C)CC[n+]1ccn(-c2nc3ccccc3nc2[N-]S(=O)(=O)c2ccccc2)c1 | -1.2% | -23.7% | 43.0% | 12.0%[12.7 µM] | 79.4µM*
COc1cc(/C=N/NC(=O)NC2CCCCC2)cc(OC)c1O | -18.5% | -14.4% | -6.5% | 50.1µM* | -12.7%
COc1ccc2sc(N(CCCN(C)C)C(=O)c3ccc(S(=O)(=O)N(C)Cc4ccccc4)cc3)nc2c1 | 50.1µM* | ? | ? | 44.7µM* | nt
O=C(NNC1=NCCC1)C1CC1 | -35.1%[57.1 µM] | ? | -17.9% | 12.6µM* | -6.3%
O=C(O)c1csc(-c2cccc(Cl)c2)n1 | -2.9%[11.4 µM] | -25.9% | 11.3% | 39.8µM* | -15.0%
CCOc1ccc(Cl)cc1CN1CCOCC1 | -10.3% | -17.3% | 21.8% | 5.6%[12.7 µM] | 12.8%
